Results from PubChem BioAssay (NCI).
This is part of a sample that, as a whole, favours compounds with a hit. Of some 79,000 tested, about 15% had one in any assay. Calls of active or inactive are those of the source. Cut-off read from the data, not from the text of the source: active = growth inhibition above about 70%; inactive = the rest.

Legend:
[1] = NCI Yeast Anticancer Drug Screen. Data for the rad50 strain (AID 155);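 note: 0% = growth of vehicle-only cultures of the same strain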; settings: S. cerevisiae rad50 strain growth inhibition; at 50.0 µM; stronger effect = higher value
Procedure, shortened: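 Inhibition values express reduced yeast growth in compound-treated cultures relative to vehicle-treated controls.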

[2] = NCI Yeast Anticancer Drug Screen. Data for the mec2-1 strain (AID 157); settings: S. cerevisiae mec2-1 strain, at 50.0 µM, stronger effect = higher value
Procedure, shortened: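 Cells of the genetically defined mec2-1 yeast strain are incubated with test compound. Inhibition of growth is calculated against vehicle-treated controls.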

[3] = NCI Yeast Anticancer Drug Screen. Data for the sgs1 mgt1 strain (AID 161);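 note: 0% = growth of cultures given vehicle only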; settings: S. cerevisiae sgs1 mgt1 strain, at 50.0 µM, stronger effect = higher value
Procedure, shortened: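 Mutant yeast exposed to compound; growth scored against vehicle-only wells.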

[4] = NCI Yeast Anticancer Drug Screen. Data for the cln2 rad14 strain (AID 165);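 note: 0% = growth equal to vehicle treated cultures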; settings: S. cerevisiae cln2 rad14 strain, at 50.0 µM, stronger effect = higher value
Procedure, shortened: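 The screen exposed genetically defined yeast (cln2 rad14) to test compounds and scored growth inhibition relative to vehicle-treated controls.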

[5] = NCI Yeast Anticancer Drug Screen. Data for the bub3 strain (AID 167); settings: S. cerevisiae bub3 mutant strain, at 50.0 µM, stronger effect = higher value
Procedure, shortened: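 Steps: expose the mutant yeast strain to compound; grow alongside vehicle-treated cultures; measure growth; express inhibition against the vehicle cultures.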

[6] = NCI Yeast Anticancer Drug Screen. Data for the mlh1 rad18 strain (AID 175); settings: S. cerevisiae mlh1 rad18 strain growth inhibition; at 50.0 µM; stronger effect = higher value
Procedure, shortened: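 Compound-treated yeast growth, normalised to vehicle controls. Strain bears defined DNA repair mutations.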

Measured: growth inhibition

CC1C2CC(C3(C)OCCO3)CCC2(C)CCC12OCCO2 (stereo not drawn)
inactive: [1] 1.65% | [2] 16.9% | [3] 3.15% | [4] 11.5% | [5] 2.9% | [6] 5.4%

C/C(=N\N)c1ccc(Cl)cc1O
inactive: [1] 7.45% | [2] -34.2% | [3] 7.2% | [4] 4.25% | [5] 3.5% | [6] 16%

COc1cc(N=Nc2cccc(S(=O)(=O)O)c2)ccc1NC(=O)c1ccc(C(=O)Nc2ccc(N=Nc3cccc(S(=O)(=O)O)c3)cc2OC)cc1
inactive: [1] 3.35% | [2] 17.4% | [3] 23% | [4] -8.2% | [5] -13.8% | [6] 21.2%

c1ccc(-c2[nH]nc3nc4c(nc23)CCCC4)cc1
inactive: [1] 7.4% | [2] -5.3% | [3] -5.1% | [4] -32.9% | [5] -33% | [6] 6.6%

C=C1C(=O)O[C@H]2[C@@H](O)[C@H](C)CCC[C@]3(C)O[C@H]3CC[C@@]3(C)O[C@@H]3C[C@@H]12
active: [3] 70.5%
inactive: [1] 19.4% | [2] 37.2% | [4] 41.8% | [5] 61.1% | [6] 58.2%

Cc1cc(C#N)c[n+](C)c1
inactive: [1] -7.25% | [2] -14.3% | [3] -25% | [4] 16.1% | [5] 5.25% | [6] -3.75%

O=C(/C=C\c1ccccc1)c1ccc(-c2ccc([N+](=O)[O-])cc2)cc1
inactive: [1] 10.4% | [2] 11.4% | [3] 9.05% | [4] -3.65% | [5] 4.8% | [6] 22.6%

N#CN=C(N(Cc1ccccc1)Cc1ccccc1)N(Cc1ccccc1)Cc1ccccc1
inactive: [1] -3.65% | [2] -12.4% | [3] -18.6% | [4] 20.6% | [5] 12.4% | [6] -14.1%

CCOC(=O)C1Oc2ccccc2OC1C (stereo not drawn)
inactive: [1] 24.5% | [2] -15.7% | [3] 9.45% | [4] 12.9% | [5] 16.3% | [6] 3.85%

COc1ccc2oc(=N)c(C(N)=S)cc2c1
inactive: [1] 28% | [2] 24.2% | [3] -3.45% | [4] 16.8% | [5] 7.9% | [6] -2.95%

CN(C)C(=S)c1cccc2ccccc12
inactive: [1] 5.1% | [2] -10.5% | [3] -1.95% | [4] -31.4% | [5] -27.2% | [6] -8.45%

CCOc1ccc(/C=C2/NC(=S)N(CN3CCCCC3)C2=O)cc1
inactive: [1] 5.25% | [2] -28.7% | [3] 25.1% | [4] -18.9% | [5] -1.5% | [6] 24.6%

O=C(c1ccccc1)C(O)(c1ccccc1)C(c1ccccc1)c1ccccc1 (stereo not drawn)
inactive: [1] 5.8% | [2] 18.6% | [3] 16.9% | [4] 13% | [5] 6.75% | [6] 8.05%

O=C(/C=C/c1cccc(O)c1)c1ccccc1
active: [6] 92%
inactive: [1] 29.4% | [2] 8.25% | [3] 38.4% | [4] 59.8% | [5] -5.6%

N=c1c2ncn(C3OC(COP(=O)(O)O)C(O)C3O)c2ncn1O (stereo not drawn)
inactive: [1] 12.7% | [2] 0% | [3] -6.6% | [4] -18% | [5] -9.6% | [6] 1.15%

CON(C)c1nc(N(C)C)nc(N(C)C)n1
inactive: [1] -1.65% | [2] 11.6% | [3] -6.25% | [4] 3.7% | [5] 1.8% | [6] 0.9%

COc1ccc(-c2cc3cc(CCCOC4OC(COC5OCC(O)C(O)C5O)C(O)C(O)C4O)cc(OC)c3o2)cc1OC (stereo not drawn)
inactive: [1] 31% | [2] 17.4% | [3] 34.6% | [4] 23.8% | [5] 8.8% | [6] 23.4%

N#CC1(C#N)C(c2ccccc2)C=CC12OCCCO2 (stereo not drawn)
inactive: [1] 10.9% | [2] 6.75% | [3] 3.9% | [4] 32% | [5] -5.3% | [6] 23.2%

CCN(CC)CCNc1ccc(OC)c2sc3ccccc3c(=O)c12
inactive: [1] 53.6% | [2] 25.4% | [3] 20.9% | [4] -7.85% | [5] 40.4% | [6] 24.6%

CCCCC1(C#Cc2ccccc2)Sc2ccccc2N1C (stereo not drawn)
inactive: [1] -9.9% | [2] -8.45% | [3] 9.25% | [4] -21.9% | [5] -7.9% | [6] 2.25%

O=C(Nc1cc(Cl)c(Cl)cc1Cl)N1CCOCC1
inactive: [1] 0.15% | [2] -30.7% | [3] -11.2% | [4] 5.25% | [5] -6.1% | [6] -5.15%

Cc1ccc(S(=O)(=O)OC2C3OC(C)(C)OC3OC2C2CSC(=S=O)S2)cc1 (stereo not drawn)
inactive: [1] 31.6% | [2] -0.6% | [3] 21.8% | [4] 22.2% | [5] -3.15% | [6] 12.7%

NS(=O)(=O)c1ccc(NC(=O)C2C(=O)N(c3ccc(S(N)(=O)=O)cc3)C(=O)/C2=N/O)cc1 (stereo not drawn)
inactive: [1] 9.55% | [2] 0.25% | [3] 9.8% | [4] -26.4% | [5] 2% | [6] 33.1%

C(=N/Nc1ccncc1)/c1ccc2ccccc2n1
inactive: [1] -1.8% | [2] -22.6% | [3] -11.4% | [4] -26.9% | [5] -7.65% | [6] 4.05%

O=C(/C=C/c1ccccc1)SCc1ccccc1
inactive: [1] -2.9% | [2] 14% | [3] 11.2% | [4] -2.1% | [5] -4.75% | [6] 2.35%

CCCCCCCOc1ccc(C2=C(c3ccccc3)C(=O)C(c3ccccc3)=C2c2ccccc2)cc1
inactive: [1] 22.4% | [2] 3.3% | [3] 8.3% | [4] 15.9% | [5] 3.95% | [6] 2.4%

O=C1NCCS(=O)(=O)N2CCC[C@@H]12
inactive: [1] 54.4% | [2] -20% | [3] 5.1% | [4] 21.4% | [5] -19.6% | [6] -14.9%

Cc1ccc2nc(N)nc(N)c2c1
inactive: [1] -12.9% | [2] 7.15% | [3] -8.4% | [4] 3.25% | [5] -10.6% | [6] -3.8%

CN(C)CC1CCCC/C1=N/OC(=O)c1ccc(Cl)cc1 (stereo not drawn)
inactive: [1] 0.15% | [2] 2.1% | [3] 10.9% | [4] 11.4% | [5] -4.6% | [6] 13.7%

C/C=C(\c1ccccc1)N1CCOCC1
inactive: [1] 17.9% | [2] -9.15% | [3] -8.6% | [4] -37.5% | [5] 7.1% | [6] 5.25%

CC(C(=O)c1ccncc1)c1ccccn1 (stereo not drawn)
inactive: [1] 1.85% | [2] 6.65% | [3] -25.4% | [4] -18.9% | [5] -12.9% | [6] 3.5%

O=Cc1c(O)ccc2ccc3ccccc3c12
inactive: [1] 16.1% | [2] 7.25% | [3] 10.1% | [4] -32.7% | [5] -7.7% | [6] 16.4%

CC(=O)Nc1cccc(NC(C)=O)c1
inactive: [1] 0.4% | [2] 4.55% | [3] 5.1% | [4] -17.9% | [5] -1.05% | [6] 11.2%

COc1ccc2c3c(c4ccccc4c2c1)C(=O)OC3=O
inactive: [1] 27.8% | [2] 11.2% | [3] 16.7% | [4] 18.6% | [5] 21.8% | [6] 19.2%

CCN(CC)S(=O)(=O)Nc1c(C)n(C)n(-c2ccccc2)c1=O
inactive: [1] -5.6% | [2] -17.2% | [3] -4.05% | [4] -3.7% | [5] -2% | [6] 14%

Cc1ccccc1OCC(O)CO (stereo not drawn)
inactive: [1] 4.2% | [2] -5.9% | [3] -8.7% | [4] 22.2% | [5] -23.4% | [6] -13.6%

Cc1c2ccccc2c(C)n2c1nc1cc3ccccc3cc12
inactive: [1] 9.8% | [2] 11.9% | [3] 11.8% | [4] 8.55% | [5] 4.65% | [6] 28.6%

O=C(O)c1ccc(C(=O)O)c(C(=O)Nc2ccc3c(c2)C(=O)c2ccccc2-3)c1
inactive: [1] 41.9% | [2] -26.6% | [3] -2.15% | [4] -2.85% | [5] 9.7% | [6] 48.9%
